Screening results (PubChem BioAssay)
tim23-1 inh: inhibits growth of tim23-1 mutant yeast. inhibition, % at 20 µM. AID 463212. 330,000 tested, 1.3% active. S. cerevisiae tim23-1 growth, BacTiter-Glo luminescence, 24 h;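 active = growth inhibition of the mutant yeast at or above 50%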;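 note: temperature-sensitive mutant grown at 25 °C; plate controls were DMSO-treated mutant yeast for no effect and medium wells lacking yeast for full effect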
Calb FLC: C. albicans growth modulation with fluconazole | growth inhibition, % (concentration not given with the values) | C. albicans CaCi-2 (fluconazole-resistant clinical isolate) + fluconazole, Alamar Blue growth, 48 h | 300,000 tested, 0.57% active | AID 1979;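 active = growth inhibition above about 58% in most replicates, limit read from the data, passing the limit was not always enough; inconclusive = exactly half the replicates above a set limit; inactive = most replicates below a set limit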;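 note: all wells also contain fluconazole at 8 µg/ml as a sub-toxic cotreatment; 0% = median of DMSO wells and 100% = median of geldanamycin control wells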
TIM10 inh: growth inhibitors of TIM10 yeast strain; S. cerevisiae TIM10 strain growth, BacTiter-Glo luminescence, 24 h; inhibition, % at 10 µM; 330,000 tested, 1.4% active; AID 463195;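 active = inhibition of 40% or more at the single tested concentration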;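 note: wild-type TIM10 isogenic control strain grown at permissive 25 °C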
tim10-1 inh: growth inhibitors of tim10-1 mutant yeast. S. cerevisiae tim10-1 ts strain growth, BacTiter-Glo, 24 h. inhibition, % at 20 µM. 330,000 tested, 2.2% active;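 active = inhibition of at least 40%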;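 note: mutant grown at 25 °C; 0% = DMSO wells with yeast and 100% = wells holding no yeast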
PfHsp90 yeast 2: reduces growth (ATP signal) of yeast expressing P. falciparum Hsp90. S. cerevisiae expressing PfHsp90, BacTiter-Glo ATP, 48 h; yeast lacking PDR1 and PDR3 efflux regulators. inhibition, % at 9.4 µM. 310,000 tested, 0.32% active. AID 504621;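 active = every replicate shows inhibition above about 80%, whatever the replicate mean, limit read from the data; inconclusive = mean inhibition reaches the set limit but some replicate falls short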;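 note: 0% = DMSO neutral controls and 100% = 20 µM radicicol positive controls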
SKKanGAS inh: inhibitors of SKKanGAS S. pyogenes growth in kanamycin (SK-promoter or general growth effect). BacTiter-Glo, 6 h. inhibition, % at 7.5 µM. 300,000 tested, 1.3% active. AID 1662;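 active = mean replicate score, as percent of positive control median, at least 50; inconclusive = mean below 50 but one replicate at or above 50; inactive = mean and every replicate below 50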;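 note: strain carries kanamycin resistance gene driven by streptokinase promoter and grows in 40 µg/ml kanamycin; loss of luminescence reflects streptokinase promoter inhibition or plain growth inhibition; 0% = median of DMSO wells and 100% = positive control at its reference dose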
Numbers without * were called inactive; ? = inconclusive; . = not tested or not shown. Rows were chosen to be rich in hits. Some 4.7% of all compounds tested hit in one or more screens of this group.

SMILES	tim23-1 inh	Calb FLC	TIM10 inh	tim10-1 inh	PfHsp90 yeast 2	SKKanGAS inh
CC(C)Cn1c(=O)c(C(=O)Nc2ccncc2)c(O)c2ccccc21	14.1	-9.2	12.4	-7.9	105.6*	95.7*
CC(C)C(=O)NC(c1cccs1)c1cc([N+](=O)[O-])c2cccnc2c1O (stereo unspecified)	24.9	89.8*	17.5	13.4	-90.1	77.0*
O=C(CCS(=O)(=O)c1ccccc1)Nc1ccc(Cl)cn1	7.7	7.4	2.2	-2.4	14.8	-1.3
Cc1oc(-c2cccs2)nc1CN1CCN(Cc2ccc(F)c(F)c2)C(CCO)C1 (stereo unspecified)	14.2	84.5*	-10.5	-1.2	9.5	-5.2
O=C(COC(=O)c1cc(Cl)ccc1O)NCCC1=CCCCC1	4.4	-6.9	-4.4	-1.2	-2.0	-12.4
CCc1sc(C(=O)Nc2nc(-c3ccccn3)cs2)cc1C	25.4	.	12.3	10.0	106.8*	.
Cc1ccc(NC(=O)CN2CCN(C)CC2)cc1Br	-4.4	0.7	-7.1	-22.4	-4.4	2.8
Cc1ccc(NC(=O)c2cnc(N3CCN(c4ccccn4)CC3)c3ccccc23)c(Br)c1	.	3.1	.	.	-35.8	-4.0
Cc1nnc(NC(=O)C2CC(=O)N(C(C)c3ccccc3)C2)s1 (stereo unspecified)	11.8	2.8	-3.8	5.3	20.1	-4.2
COc1cc(/C=C2/SC(=NCc3ccccc3)N(Cc3ccccc3)C2=O)ccc1O	-3.5	-4.4	4.2	5.2	-23.6	85.2*
Cc1ccc(-c2cc3nc(-c4ccc(Br)cc4)cc(N)n3n2)cc1	-2.6	40.4	17.5	-2.0	-3.3	74.7*
CN(C(=O)COC(=O)c1ccc2c(=O)n3c(nc2c1)CCC3)c1ccccc1	21.8	-3.1	5.0	3.6	14.5	-9.2
Cc1csc2nc(CSc3nc4ccccc4o3)c(Br)n12	41.5	9.2	39.3	33.4	-20.3	60.1*
CSc1nsc2nc(=O)c(/C=C3\C=Nc4ccccc43)c(N)n12	32.5	26.9	10.5	-2.6	-4.0	50.3*
COc1ccc(C(=O)NNC(=S)NC(=O)/C=C/c2cccs2)cc1	-13.3	51.4	-14.3	10.6	-37.9	62.3*
C[N+]1(C)CCCC(OC(=O)C(O)(c2ccccc2)c2ccccc2)C1 (stereo unspecified)	-3.3	-10.4	5.4	-8.6	0.4	-3.0
COc1ccc(CNc2ncnc3cc(Cl)ccc23)cc1OC	.	-1.4	.	.	7.6	5.6
O=[N+]([O-])c1ccc(-c2cnc(SCc3ccccc3Cl)[nH]2)cc1	42.8	39.3	36.5	31.4	-7.3	2.2
C=CC1=C(C(=O)O)N2C(=O)[C@@H](NC(=O)/C(=N\O)c3csc(N)n3)[C@H]2SC1 (stereo in doubt)	-17.2	-6.0	2.6	5.1	-4.1	106.9*
Cc1ccccc1/C=C1\SC(=S)N(/N=C/c2cc([N+](=O)[O-])ccc2O)C1=O	31.5	84.8*	38.3	30.7	-22.9	-14.5
O=C(Nc1cc2c3c(c1)C1CCCC1CN3CC1CCCC21)c1ccccc1 (stereo unspecified)	-19.8	88.8*	-30.7	-10.4	-51.1	9.0
N[C@@H](C(=O)N[C@@H]1C(=O)N2C(C(=O)O)=C(Cl)CS[C@H]12)c1ccccc1	-5.2	.	3.4	-10.2	-3.3	104.7*
COc1cccc(CNC(=O)Cn2ncn3cccc3c2=O)c1OC	8.2	6.0	-11.8	3.5	7.3	-0.5
O=C(Nc1nnc(-c2ccccc2)o1)Nc1ccccc1Cl	.	-3.8	.	.	17.7	-1.3
CCOC(=O)c1c(C)oc2c1c(C=NCc1ccccn1)c(O)c1ccccc12	.	.	.	.	18.9	.
SMILES	tim23-1 inh	Calb FLC	TIM10 inh	tim10-1 inh	PfHsp90 yeast 2	SKKanGAS inh
COc1ccc(-n2c(COc3ccc(Cl)cc3)nnc2SCc2ccc(C#N)cc2)cc1	23.4	16.4	23.5	39.9	-2.8	22.5
Cc1nnc(NC(=O)c2cccc(F)c2)s1	5.6	0.2	6.2	2.0	7.9	3.4
CC(=O)CCc1ccc(OCC(=O)Nc2cccc(S(=O)(=O)N(C)c3ccccc3)c2)cc1	5.2	.	10.4	22.7	14.9	.
COc1ccc(/C(C)=N/NC(=O)CN(c2ccc(OC)cc2)S(=O)(=O)c2ccccc2)cc1	-19.5	-7.0	-26.5	-34.9	25.7	0.5
O=C(Cn1c(=O)n(-c2cccc(C(F)(F)F)c2)c(=O)c2sccc21)NCC1CCCO1 (stereo unspecified)	3.2	-1.2	0.2	9.3	-15.7	-1.7
O=C(Cc1cccs1)NNC(=S)NC(=O)c1ccccc1	-43.0	31.4	-13.7	19.2	-1.0	56.4*
Cc1ccc(N2CCN(S(=O)(=O)c3nnc(NC(=O)c4ccccc4)s3)CC2)cc1	11.7	-1.9	9.4	12.7	-21.3	32.7
Cc1cccc(OCc2n(CC(=O)OC3CC(C)CCC3C(C)C)c3ccccc3[n+]2C)c1 (stereo unspecified)	10.2	102.1*	18.8	25.2	-28.5	19.5
O=C(Nc1cccc(Cl)c1)Nc1cc(S(=O)(=O)N2CCCCC2)ccc1Cl	12.2	-17.5	12.7	31.2	3.4	53.6*
CCn1nnc(NC(=S)NC(=O)c2ccc(-c3cccc(Cl)c3)o2)n1	41.5	27.4	34.9	35.1	-17.2	-6.2
COC(=O)[C@H](Cc1ccccc1)NC(=O)NCCc1ccc(OC)cc1	0.2	-0.3	1.2	7.0	17.5	1.4
CCc1cccc2c(C(=O)COC(=O)/C=C/c3ccc(O)c(OC)c3)c[nH]c12	13.0	-1.1	10.3	-10.8	-8.5	50.6*
CCCCCCCC(=O)NNC(=O)c1c(O)c2ccccc2n(CC)c1=O	17.2	-0.9	-18.1	-20.0	7.3	98.6*
Cc1ccc(N/N=C2\CS(=O)(=O)N(C)c3ccsc32)cc1	44.2	6.8	-3.9	29.7	-18.3	101.3*
CCc1nnc(NS(=O)(=O)c2ccc(NCc3ccccc3O)cc2)s1	-3.2	-10.4	-10.6	0.9	17.1	3.7
CC(C)Cc1nc(N2CCCCC2)c(C#N)c2c1CCC2	-10.3	-4.0	12.7	4.3	3.6	51.3*
C/C(=N\NC(=O)c1ccc(-c2ccccc2)cc1)C1C(=O)c2ccccc2C1=O	8.9	0.1	5.3	7.0	39.9	129.8*
CC(=O)[C@]1(O)Cc2c(O)c3c(c(O)c2[C@@H](O[C@H]2C[C@H](N)[C@H](O)[C@H](C)O2)C1)C(=O)c1ccccc1C3=O	48.5	77.6*	-9.9	23.0	.	103.5*
CCc1ccc(/C=C(\C#N)C(=O)NC2CCS(=O)(=O)C2)cc1 (stereo unspecified)	34.8	.	12.4	21.8	-2.6	.
CSCCC1NC2(C(=O)Nc3c(C)cc(Cl)cc32)[C@@H]2C(=O)N(C3CCCC3)C(=O)[C@H]12 (stereo partly specified)	16.8	83.9*	9.4	24.5	-13.5	-5.9
O=C(O)c1cccc(N/N=C/C2=C(Cl)c3cc(Cl)ccc3SC2)c1	.	4.8	.	.	-7.7	106.0*
Cc1ccccc1C(=O)Nc1ccccc1N1CCN(C(=O)c2ccccc2)CC1	28.0	9.4	2.9	30.8	0.5	55.3*
N#Cc1ccc(C(=O)Nc2nc(SCc3ccc(Cl)cc3)n[nH]2)cc1	-1.4	5.6	7.4	6.0	-14.9	86.8*
Cc1ccc(S(=O)(=O)N2CCN(C(=O)COC(=O)CSc3ccccc3)CC2)c(C)c1	26.0	0.0	9.6	16.9	-7.0	-1.0
